From PubChem BioAssay (EPA / NIEHS)
Active and inactive are the calls of the source. Rule for the calls: active = hit-call score of the fitted dose curve at least 0.9, where 1 is the maximum; inactive = score below 0.9.

Assays:
Settings in all cases: mRNA level, 48 h; actives raise or lower the signal
[1] = read-out: Glutamate-cysteine ligase catalytic (GCLC), GCLC (gene 2729); test: LTEA_HepaRG_GCLC: Life Technologies and Expression Analysis (LTEA) Assay for Glutamate-cysteine ligase catalytic (GCLC) using HepaRG (AID 2283498)
Method in brief: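 Differentiated HepaRG cells exposed 48 h in serum-free induction medium, eight-point half-log series topping at 100 uM in 0.5% DMSO, duplicates. GCLC mRNA by qRT-PCR normalized to ACTB, GAPDH and POLR2A, fitted bidirectionally versus DMSO.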

[2] = read-out: growth arrest and DNA damage 45 (GADD45G), GADD45G (gene 10912); test: LTEA_HepaRG_GADD45G: Life Technologies and Expression Analysis (LTEA) Assay for growth arrest and DNA damage 45 (GADD45G) using HepaRG (AID 2283499)
Method in brief: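 Gain or loss of GADD45G mRNA, quantified by TaqMan qRT-PCR against three housekeeping genes, is fitted in both directions relative to 0.5% DMSO. Human HepaRG cultures receive test chemical for 48 h at up to 100 uM.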

[3] = read-out: Glutamate-cysteine ligase regulatory (GCLM), GCLM (gene 2730); test: LTEA_HepaRG_GCLM: Life Technologies and Expression Analysis (LTEA) Assay for Glutamate-cysteine ligase regulatory (GCLM) using HepaRG (AID 2283500)
Method in brief: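 Differentiated human HepaRG cells exposed 48 h in serum-free induction medium to 8-point half-log concentrations (top 100 uM, 0.5% DMSO), in duplicate. GCLM mRNA quantified by qRT-PCR, normalized to ACTB, GAPDH, POLR2A; bidirectional fitting versus DMSO.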

[4] = read-out: Glutathione S-transferase M3 (GSTM3), GSTM3 (gene 2947); test: LTEA_HepaRG_GSTM3: Life Technologies and Expression Analysis (LTEA) Assay for Glutathione S-transferase M3 (GSTM3) using HepaRG (AID 2283501)
Method in brief: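 HepaRG, plated 48 h, then serum-free induction medium; test chemical 48 h, duplicate; 100 uM top, half-log x8, 0.5% DMSO. Read-out: GSTM3 mRNA (TaqMan qRT-PCR, Fluidigm array). Bidirectional fit vs DMSO.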

[5] = read-out: Heat shock 70 kDa protein 1 (HSPA1A), gene 3303; test: LTEA_HepaRG_HSPA1A: Life Technologies and Expression Analysis (LTEA) Assay for Heat shock 70 kDa protein 1 (HSPA1A) using HepaRG (AID 2283502)
Method in brief: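 Differentiated human HepaRG cells in serum-free induction medium were exposed in duplicate for 48 h to eight concentrations (top 100 uM, half-log steps, 0.5% DMSO). HSPA1A mRNA was quantified by qRT-PCR, normalized to ACTB, GAPDH and POLR2A, and fitted bidirectionally against DMSO.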

[6] = read-out: Hypoxia-inducible factor 1-alpha (Homo sapiens) (UniProt Q16665); test: LTEA_HepaRG_HIF1A: Life Technologies and Expression Analysis (LTEA) Assay for Hypoxia-inducible factor 1 (HIF1A) Trancription factor using HepaRG (AID 2283503);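 note: HIF1A transcript by TaqMan qRT-PCR normalized to ACTB GAPDH and POLR2A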
Method in brief: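 HepaRG, 48 h exposure, 8-pt half-log series from 100 uM, 0.5% DMSO vehicle, duplicates. Readout: HIF1A transcript by qRT-PCR (Fluidigm array), housekeeping-normalised. Bidirectional curve fit vs DMSO baseline.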

[7] = read-out: 3-Hydroxy-3-Methylglutaryl-CoA Synthase 2 (HMGCS2), HMGCS2 (gene 3158); test: LTEA_HepaRG_HMGCS2: Life Technologies and Expression Analysis (LTEA) Assay for 3-Hydroxy-3-Methylglutaryl-CoA Synthase 2 (HMGCS2) using HepaRG (AID 2283504)
Method in brief: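 HepaRG, plated 48 h then switched to serum-free induction media; cmpd 8-pt, max 100 uM, 1/2-log, 0.5% DMSO, n=2, 48 h. HMGCS2 mRNA by Fluidigm TaqMan qRT-PCR, ACTB/GAPDH/POLR2A norm; bidirectional fit vs DMSO.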

[8] = read-out: HGF (gene 3082); test: LTEA_HepaRG_HGF: Life Technologies and Expression Analysis (LTEA) Assay for Hepatocyte Growth Facto (HGF) using HepaRG (AID 2283505)
Method in brief: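 Read-out is HGF transcript level by qRT-PCR, normalized to three housekeeping genes, fitted bidirectionally against 0.5% DMSO vehicle. Human HepaRG cells received test chemicals for 48 h at up to 100 uM.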

[9] = read-out: Insulin Like Growth Factor 1 (IGF1), IGF1 (gene 3479); test: LTEA_HepaRG_IGF1: Life Technologies and Expression Analysis (LTEA) Assay for Insulin Like Growth Factor 1 (IGF1) using HepaRG (AID 2283506)
Method in brief: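 Differentiated human HepaRG cells were dosed for 48 h in serum-free induction medium with 0.5% DMSO, eight half-log concentrations up to 100 uM, in duplicate. IGF1 mRNA was quantified by qRT-PCR normalized to ACTB, GAPDH, POLR2A; bidirectional fitting versus DMSO.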

[10] = read-out: Intercellular Adhesion Molecule 1 (ICAM1), ICAM1 (gene 3383); test: LTEA_HepaRG_ICAM1: Life Technologies and Expression Analysis (LTEA) Assay for Intercellular Adhesion Molecule 1 (ICAM1) using HepaRG (AID 2283507)
Method in brief: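 Readout is qRT-PCR mRNA level, normalized to three housekeeping genes and fitted bidirectionally against 0.5% DMSO vehicle. Human HepaRG cultures received compound for 48 h, top concentration 100 uM with half-log dilutions.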

[11] = read-out: Insulin-like growth factor-binding protein 1 (IGFBP1), IGFBP1 (gene 3484); test: LTEA_HepaRG_IGFBP1: Life Technologies and Expression Analysis (LTEA) Assay for Insulin-like growth factor-binding protein 1 (IGFBP1) using HepaRG (AID 2283508)
Method in brief: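 Thawed HepaRG cells are plated for 48 h, switched to serum-free induction medium, then dosed in duplicate for another 48 h (100 uM top, half-log steps). Lysates in RLT go to qRT-PCR, and gain or loss of signal is fitted relative to vehicle.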

[12] = read-out: Interleukin 6 (IL6), IL6 (gene 3569); test: LTEA_HepaRG_IL6: Life Technologies and Expression Analysis (LTEA) Assay for Interleukin 6 (IL6) using HepaRG (AID 2283509)
Method in brief: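 HepaRG cells exposed in duplicate for 48 h to eight half-log concentrations, top 100 uM, in 0.5% DMSO serum-free induction medium. mRNA measured by qRT-PCR, normalized to ACTB, GAPDH and POLR2A. Bidirectional fit versus DMSO.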

[13] = read-out: Interleukin 6 Receptor (IL6R), IL6R (gene 3570); test: LTEA_HepaRG_IL6R: Life Technologies and Expression Analysis (LTEA) Assay for Interleukin 6 Receptor (IL6R) using HepaRG (AID 2283510);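 for AC50: TaqMan qRT-PCR signal normalized to ACTB GAPDH and POLR2A housekeeping genes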
Method in brief: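 Differentiated human HepaRG cells, plated 48 h then switched to serum-free induction medium, were dosed in duplicate for 48 h at eight half-log concentrations up to 100 uM in 0.5% DMSO. IL6R mRNA quantified by qRT-PCR, normalized to ACTB/GAPDH/POLR2A; bidirectional fit versus DMSO.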

[14] = read-out: Potassium channel subfamily K member 1 (KCNK1), KCNK1 (gene 3775); test: LTEA_HepaRG_KCNK1: Life Technologies and Expression Analysis (LTEA) Assay for Potassium channel subfamily K member 1 (KCNK1) using HepaRG (AID 2283511)
Method in brief: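 Differentiated HepaRG cells, 48 h exposure in serum-free induction medium with 0.5% DMSO; 8 concentrations, half-log from 100 uM, duplicate. KCNK1 mRNA by qRT-PCR, normalized to ACTB, GAPDH, POLR2A; bidirectional fit vs DMSO.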

[15] = read-out: Keratin 19 (KRT19), KRT19 (gene 3880); test: LTEA_HepaRG_KRT19: Life Technologies and Expression Analysis (LTEA) Assay for Keratin 19 (KRT19) using HepaRG (AID 2283512)
Method in brief: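 KRT19 transcript levels, measured by Fluidigm qRT-PCR against three housekeeping genes, are fitted for gain or loss of signal relative to DMSO. Human HepaRG cells receive test chemicals (top 100 uM, half-log steps, 0.5% DMSO) for 48 hours.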

[16] = read-out: JUN Transcription Factor, JUN (gene 3725); test: LTEA_HepaRG_JUN: Life Technologies and Expression Analysis (LTEA) Assay for JUN Transcription Factor using HepaRG (AID 2283513)
Method in brief: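 Differentiated HepaRG cells were exposed to chemicals for 48 h in serum-free induction medium, 8 concentrations from 100 uM in half-log steps, 0.5% DMSO vehicle, in duplicate. JUN mRNA was quantified by TaqMan qRT-PCR, normalized to ACTB, GAPDH, POLR2A.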

[17] = read-out: Lipase C (LIPC), LIPC (gene 3990); test: LTEA_HepaRG_LIPC: Life Technologies and Expression Analysis (LTEA) Assay for Lipase C (LIPC) using HepaRG (AID 2283514)
Method in brief: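 HepaRG cells, 48 h after plating, treated in duplicate for 48 h in serum-free induction medium over 8 half-log concentrations from 100 uM, 0.5% DMSO. LIPC mRNA by TaqMan qRT-PCR normalized to ACTB/GAPDH/POLR2A; bidirectional fit versus DMSO.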

[18] = read-out: Lipoprotein lipase (LPL), LPL (gene 4023); test: LTEA_HepaRG_LPL: Life Technologies and Expression Analysis (LTEA) Assay for Lipoprotein lipase (LPL) using HepaRG (AID 2283515)
Method in brief: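 Differentiated HepaRG cells, plated 48 h, then exposed 48 h in serum-free induction medium to 8 concentrations (top 100 uM, half-log steps) in 0.5% DMSO, duplicate. LPL mRNA measured by qRT-PCR, normalized to ACTB, GAPDH and POLR2A.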

[19] = read-out: MicroRNA 122 (MIR122), gene 406906; test: LTEA_HepaRG_MIR122: Life Technologies and Expression Analysis (LTEA) Assay for MicroRNA 122 (MIR122) using HepaRG (AID 2283516); note: the transcript read is the microRNA miR-122
Method in brief: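 Differentiated human HepaRG cells were exposed 48 h in serum-free induction medium to eight half-log concentrations (top 100 uM, 0.5% DMSO). Transcript level was measured by TaqMan qRT-PCR, normalized to ACTB, GAPDH and POLR2A, and fitted bidirectionally versus DMSO.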

[20] = read-out: matrix metalloproteinase-10 (MMP10), MMP10 (gene 4319); test: LTEA_HepaRG_MMP10: Life Technologies and Expression Analysis (LTEA) Assay for matrix metalloproteinase-10 (MMP10) using HepaRG (AID 2283517)
Method in brief: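 Differentiated HepaRG cells in serum-free induction medium exposed 48 h in duplicate to 8-point half-log series up to 100 uM in 0.5% DMSO. mRNA quantified by qRT-PCR, normalised to ACTB, GAPDH, POLR2A; bidirectional fit versus DMSO.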

Measured: AC50

Chain of Hypoxia-inducible factor 1-alpha (Homo sapiens) (Q16665 whole entry, looked up): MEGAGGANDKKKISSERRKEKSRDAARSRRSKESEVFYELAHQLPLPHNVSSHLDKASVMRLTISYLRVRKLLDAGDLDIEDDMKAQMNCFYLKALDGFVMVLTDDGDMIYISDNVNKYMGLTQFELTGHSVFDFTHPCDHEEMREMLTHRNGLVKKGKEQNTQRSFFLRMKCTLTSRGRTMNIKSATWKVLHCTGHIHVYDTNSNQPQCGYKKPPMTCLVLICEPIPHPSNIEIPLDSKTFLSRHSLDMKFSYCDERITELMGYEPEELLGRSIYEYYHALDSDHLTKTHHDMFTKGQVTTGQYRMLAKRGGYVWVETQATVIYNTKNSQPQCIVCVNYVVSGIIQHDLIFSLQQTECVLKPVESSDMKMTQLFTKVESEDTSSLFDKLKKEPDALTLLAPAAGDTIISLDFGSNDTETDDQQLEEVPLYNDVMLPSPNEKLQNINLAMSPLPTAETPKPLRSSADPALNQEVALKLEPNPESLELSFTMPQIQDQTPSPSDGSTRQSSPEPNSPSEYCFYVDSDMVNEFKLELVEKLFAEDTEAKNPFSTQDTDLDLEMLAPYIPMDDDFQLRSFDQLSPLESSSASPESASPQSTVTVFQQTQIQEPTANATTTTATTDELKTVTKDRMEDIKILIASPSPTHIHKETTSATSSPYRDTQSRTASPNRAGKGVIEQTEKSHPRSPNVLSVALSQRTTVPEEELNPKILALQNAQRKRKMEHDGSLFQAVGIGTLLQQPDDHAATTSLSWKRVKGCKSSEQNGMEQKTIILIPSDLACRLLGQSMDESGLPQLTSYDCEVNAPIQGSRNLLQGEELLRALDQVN

CN1CCN(c2ccccc2/C=C2\SCCN(c3ccc(Cl)c(Cl)c3)C2=O)CC1
active: [5] 71.9 µM | [7] 60.3 µM | [9] 12 µM | [10] 98.9 µM | [11] 60.9 µM | [12] 92.2 µM | [13] 50 µM | [14] 59.5 µM | [15] 12.4 µM | [16] 75.5 µM | [18] 84.9 µM | [19] 94.1 µM | [20] 93.9 µM
inactive: [1] | [2] | [3] | [4] | [6] | [8] | [17]

Cc1oc(-c2ccccc2)nc1CCOc1ccc(C[C@H](Nc2ccccc2C(=O)c2ccccc2)C(=O)O)cc1
active: [2] 0.0219 µM | [4] 27.9 µM | [5] 16.2 µM | [6] 30.8 µM | [7] 22.8 µM | [8] 15.8 µM | [9] 12.4 µM | [11] 30.9 µM | [12] 26.3 µM | [13] 30.6 µM | [14] 15.8 µM | [15] 13.2 µM | [16] 16.5 µM | [20] 25 µM
inactive: [3] | [17] | [18] | [19]

CCCCC(CC)COC(=O)CCCCC(=O)OCc1ccccc1 (configuration not stated)
inactive: [1] | [2] | [3] | [4] | [5] | [7] | [8] | [9] | [10] | [11] | [12] | [13] | [14] | [15] | [16] | [17] | [18] | [19] | [20]
